Screening data from PubChem.
A3A deaminase – human APOBEC3A DNA deaminase inhibition; P31941; recombinant A3A, FAM/TAMRA ssDNA deamination fluorescence; inhibition, % at 20 µM; 330,000 tested, 0.41% active; AID 493011;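 active = at least 40% inhibition at 20 µM here, with at most 30% in a related deaminase screen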;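 note: plate controls were A3A with DMSO for no effect and wells lacking A3A enzyme for full effect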
Target sequence (P31941 whole entry, looked up): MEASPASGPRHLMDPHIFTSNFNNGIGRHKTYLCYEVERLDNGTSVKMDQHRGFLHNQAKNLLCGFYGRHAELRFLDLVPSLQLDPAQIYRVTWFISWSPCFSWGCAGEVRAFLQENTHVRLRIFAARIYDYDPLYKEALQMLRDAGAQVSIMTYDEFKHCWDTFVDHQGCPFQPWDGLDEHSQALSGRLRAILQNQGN
APOBEC3G inh – APOBEC3G (human) deaminase inhibition | inhibition, % at 20 µM | recombinant A3G, ssDNA deamination FAM/TAMRA fluorescence | 330,000 tested, 0.28% active;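 active = inhibition of at least 40% at 20 µM, with no more than 30% in the related APOBEC3A deaminase screen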;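 note: plate controls were DMSO wells with A3G for no effect and wells lacking A3G enzyme for full effect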
Target sequence (Q9HC16 whole entry, looked up): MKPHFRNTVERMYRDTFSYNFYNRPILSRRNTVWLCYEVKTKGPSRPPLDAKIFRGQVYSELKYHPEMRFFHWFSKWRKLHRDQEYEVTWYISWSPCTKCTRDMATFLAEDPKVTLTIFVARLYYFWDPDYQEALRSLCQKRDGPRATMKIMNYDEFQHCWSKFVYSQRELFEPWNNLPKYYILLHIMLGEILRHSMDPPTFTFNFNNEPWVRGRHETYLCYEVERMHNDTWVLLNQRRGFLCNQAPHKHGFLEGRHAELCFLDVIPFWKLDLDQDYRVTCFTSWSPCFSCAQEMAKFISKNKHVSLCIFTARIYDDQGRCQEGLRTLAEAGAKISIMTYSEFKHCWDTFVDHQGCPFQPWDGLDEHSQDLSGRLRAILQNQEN
GRK2 aptamer HTS – inhibitors of human GRK2 displacing RNA aptamer; P25098; bead flow cytometry, FAM-aptamer displacement from GRK2; inhibition of aptamer binding, % at 10 µM; 330,000 tested, 0.59% active; AID 488847;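 active = inhibition of aptamer binding above 40%, roughly 3 SD of noise, on plates passing a quality check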;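 note: median bead fluorescence of bound FAM aptamer so fluorescent compounds give negative values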
VLA-4 inh – inhibition in a human VLA-4 binding assay; inhibition, % (about 7 µM as worked out from the volumes in the protocol); P13612; 330,000 tested, 0.2% active; VLA-4 expressing cells, ligand binding flow cytometry; in the data active = inhibition above about 50%
VLA-4 allo CP – human VLA-4 allosteric modulation in cherry picked compounds. shares compounds with VLA-4 inh. U937 cells, HUTS-21 LIBS mAb binding, flow cytometry; LDV ligand present at threefold Kd. inhibition, % at 6.7 µM. 1,300 tested, 2% active. AID 2813; in the data active = inhibition above about 40%;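 note: 0% = ligand without compound and 100% = no ligand background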
GRK2 CP1 – human GRK2 inhibition confirmation, cherry pick 1 | shares compounds with GRK2 aptamer HTS | bead-bound GRK2, FAM-aptamer displacement, flow cytometry | aptamer displacement, % at 10 µM | 2,000 tested, 4% active | AID 504451;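 active = aptamer displacement above 40%, near three times the noise of non-fluorescent compounds, on plates passing quality checks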;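 note: negative values mostly reflect intrinsic compound fluorescence rather than true enhancement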
Aptamer quench – counter-screen for GRK2 aptamer inhibitors: fluorescent aptamer quenchers | shares compounds with GRK2 aptamer HTS | Fluorescent RNA aptamer beads, quenching, flow cytometry; stronger effect = higher value | 110 tested, under 10 active | fluorescence change (kMESF span), kMESF (no concentration beside the values);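 active = compounds whose bead fluorescence drops by more than 37 kMESF across the dose range, marking them as dye quenchers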
Aptamer quench SP – counter-screen for GRK2 aptamer inhibitors: fluorescent aptamer quenchers | shares compounds with GRK2 aptamer HTS | Carboxyfluorescein RNA aptamer on beads, flow cytometry quenching; stronger effect = lower value | fluorescence response (% of DMSO), % at 10 µM | 2,000 tested, under 10 active | AID 504580;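 active = compounds that quench the bead-bound fluorescent RNA probe, cutting fluorescence to under half of the solvent control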;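 note: counterscreen run without GRK2 so only probe quenching by compound is measured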
GRK2 CP2 – confirmation of human GRK2 inhibitors binding RNA aptamer site. shares compounds with GRK2 aptamer HTS. bead-bound GRK2, FAM-aptamer displacement, flow cytometry. inhibition of aptamer binding, % at 10 µM. 360 tested, under 10 active. AID 504782;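 active = inhibition of aptamer binding above 40%, about triple the noise seen with nonglowing compounds, on plates passing quality control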;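 note: negative values mostly come from compounds that fluoresce themselves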
FAM quench CP2 – aptamer fluorescence quenching in GRK2 counter-screen. 360 tested, under 10 active. shares compounds with GRK2 aptamer HTS. carboxyfluorescein RNA aptamer beads, flow cytometry quenching; stronger effect = lower value. fluorescence response vs DMSO, % at 10 µM. AID 588494;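 active = response vs DMSO under 50%, meaning signal dropped by over half, treated as fluorescence quencher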;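 note: labelled aptamer on streptavidin beads without GRK2 as a quench counter-screen; 100% = bead fluorescence of DMSO wells and lower means quenching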
A3A conf – APOBEC3A (human) deaminase inhibition, confirmed | inhibition, % at 20 µM | AID 493151 | shares compounds with A3A deaminase | recombinant A3A, ssDNA deaminase UDG fluorescence assay | 1,400 tested, 63% active;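 active = inhibition reaching a set limit, 80% of the first screen's cutoff, at 20 µM in any replicate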;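 note: plate controls were DMSO wells with A3A for no effect and wells lacking A3A enzyme for full effect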
UDG ctr A3A – inhibits UDG, flagging false APOBEC3A inhibitors; inhibition, % at 20 µM; 1,000 tested, under 10 active; shares compounds with A3A deaminase; UDG counterscreen, FAM/TAMRA uracil oligo fluorescence; call rule not given here
* marks the source's active call; other numbers are inactive results; i = inactive; · = no result shown; ! = not confirmed by another sample. Rows were chosen to be rich in hits. Some 1.4% of all compounds tested hit in one or more screens of this group.

SMILES	A3A deaminase	APOBEC3G inh	GRK2 aptamer HTS	VLA-4 inh	GRK2 CP1	Aptamer quench SP	others
O=C1NC(=O)N(Cc2ccco2)C(=O)/C1=C/C=C/c1ccco1	96.4	88.5	0.0	30.6	20.1	94.7
COC(=O)C1=C(c2ccc(F)cc2OCc2ccccc2)C[C@@H]2CC[C@H]1N2C(=O)N1CCC(C)CC1	0.9	-8.8	0.0	6.5	·	·
CN1C(=O)/C(=C/c2ccc(Cl)s2)C(=O)NC1=S	·	·	3.0	19.4	·	·
COc1cc(C(=O)OC2C[C@H]3CC[C@@H](C2)N3)ccc1O (stereo partly drawn)	0.8	-0.2	0.0	2.4	·	·	VLA-4 allo CP=-3.2
Cc1ccc(-n2c(C)cc(/C=C3/C(=O)NC(=O)N(Cc4ccco4)C3=O)c2C)cc1	13.8	2.4	13.0	0.0	·	·
O=S(=O)(NC1CCCCC1)OCC(Cl)(Cl)Cl	-3.8	7.2	1.0	9.2	·	·
COC(=O)C1=C(c2c(C)noc2C)C[C@@H]2CC[C@H]1N2C(=O)NCCO	0.1	-7.4	75.0*	-0.6	-2.6	93.8
COC(=O)C1=C(c2ccc(OC(F)(F)F)cc2)C[C@@H]2CC[C@H]1N2C(=O)NC(C)C	-1.8	-9.6	1.0	0.0	·	·
CCN(CC)S(=O)(=O)c1ccc(N=Cc2c(O)n(-c3ccccc3)c(=O)[nH]c2=O)cc1	-4.2	-5.6	5.0	6.6	·	·
O=C(OC1CC2CCC(N2)C1C(=O)O)c1ccccc1 (stereo not drawn)	7.2	2.2	1.0	-5.5	·	·	VLA-4 allo CP=3.3
O=c1[nH]c(CN2CCNCC2)nc2ccccc12	0.7	-3.6	1.0	12.9	·	·	GRK2 CP2=i;FAM quench CP2=101.0
Cc1cc(/C=C2\C(=O)NC(=O)N(Cc3ccco3)C2=O)c(C)n1-c1ccc(C(=O)O)cc1	39.5	11.5	10.0	27.2	·	·
C=C(C=O)C[C@@H]1C[C@H](O)C2OC3C[C@]4(C)OC5/C=C\CC6OC7C(CC=CCC6OC5CCCC4OC3CC2O1)OC1CC2OC3CC(=O)OC3C[C@@H](C)C[C@@]2(C)OC1C[C@@H]7C (stereo partly drawn)	0.0	-6.3	0.0	60.3*	·	·	VLA-4 allo CP=67.2*
CCNC(=O)[C@H]1O[C@@H](n2cnc3c(N)ncnc32)[C@H](O)[C@@H]1O	2.2	-3.6	30.0	2.3	0.2	101.0
O=c1c2ccccc2nc(/C=C\c2ccccc2[N+](=O)[O-])n1-c1ccccc1O	1.3	-5.2	45.0*	-0.8	-3.3	116.2
Nc1ccc(S(=O)(=O)N2CCCCC2c2cccnc2)cc1 (stereo not drawn)	-5.2	-5.6	3.0	42.9	·	·
Cc1cc(C)c(C(=O)CN2CCOCC2)c(C)c1	-2.5	2.4	0.0	6.4	·	·
COc1ccc(CN2CCNCC2)c(OC)c1OC	56.7*!	-2.8	0.0	12.2	-4.2	101.2	A3A conf=62.1*;UDG ctr A3A=-2.2
C[C@]12CCC3C(C[C@@H](O)[C@H]4C[C@@H](O)CC[C@]34C)C1CC[C@@H]2O (stereo partly drawn)	2.4	-3.6	0.0	7.4	·	·
CC1(O)CCN2C(=O)CCc3cccc1c32 (stereo not drawn)	-5.3	-7.7	41.0*	2.0	-3.7	102.6
CC(C)CNc1c2c(nc3ccccc13)CCC2	2.4	3.9	0.0	-1.6	·	·	GRK2 CP2=10.6;FAM quench CP2=101.0
Cc1nc2c(=O)n(C)c(=O)nc-2n(C)n1	1.6	-2.7	41.0*	3.6	62.5*	92.3	Aptamer quench=7.6
COc1cc(C(=O)OC2C[C@H]3CC[C@@H](C2)N3C)ccc1O (stereo partly drawn)	-4.1	-8.4	3.0	11.1	·	·	VLA-4 allo CP=2.4
O=c1c2ccccc2nc(/C=C/c2ccccc2O)n1-c1ccccc1O	-1.4	-7.8	0.0	-306.1	·	·
Cc1cc(/C=C2\C(=O)NC(=O)N(Cc3ccccc3Cl)C2=O)c(C)n1-c1ccc(C(=O)O)cc1	31.6	14.7	77.0*	4.1	30.9	98.9
SMILES	A3A deaminase	APOBEC3G inh	GRK2 aptamer HTS	VLA-4 inh	GRK2 CP1	Aptamer quench SP	others
COC(=O)C1=C(c2cccc(OCc3ccccc3)c2)C[C@@H]2CC[C@H]1N2C(=O)NCCc1ccc(F)cc1	-2.2	-12.5	98.0*	18.7	1.4	103.8
COc1ccc(C(=O)OC2CC3CCC(C2)[N+]3(C)[O-])cc1OC (stereo not drawn)	-2.7	-4.2	3.0	5.6	·	·	VLA-4 allo CP=0.0
CCOC(=O)C1CCN(/C=C2/C(=O)NC(=O)N(Cc3ccco3)C2=O)CC1	22.4	1.8	82.0*	-1.2	35.1	97.8
COc1ccc(-n2c(CN3CCOCC3)nc3ccccc3c2=O)c(OC)c1	-1.8	-6.2	3.0	6.5	·	·
O=C1NC(=O)C(=Cc2ccc(N3CCOCC3)cc2)C(=O)N1	-2.2	-3.6	0.0	1.3	·	·
O=c1cccc2n1CC1CC2CN(Cc2ccc3c(c2)OCO3)C1 (stereo not drawn)	0.1	0.5	5.0	-6.7	·	·
CCOC(=O)c1c(/N=C/c2c(O)n(-c3ccccc3F)c(=S)[nH]c2=O)sc2c1CCCC2	-4.7	3.8	54.0*	-13.2	21.3	106.0
O=C(C[N+]12CCN(CC1)CC2)NCCc1ccc(Cl)cc1Cl	-1.5	-2.4	0.0	15.2	·	·
Cc1ccc(OCCn2cccc2/C=C2/C(=O)NC(=O)N(Cc3ccco3)C2=O)cc1	5.1	2.6	2.0	1.8	3.5	94.0
O=C1c2cccc3cccc(c23)C(=O)N1/N=C/c1c(O)n(-c2ccccc2)c(=O)[nH]c1=O	9.1	-2.8	62.0*	-14.5	8.4	97.5
CCc1ccc(N2C(=O)NC(=O)/C(=C\c3cc(C)n(-c4cc(C(=O)O)cc(C(=O)O)c4)c3C)C2=O)cc1	85.0	50.3	58.0*	8.5	5.6	88.7
NC(=O)Cn1cc(C(=O)c2ccccc2)c2ccccc21	0.1	1.4	2.0	-7.0	·	·	VLA-4 allo CP=0.4
Cc1ccccc1OP(N)(=O)Oc1ccccc1C	1.6	-6.1	52.0*	2.5	-1.3	99.8
CC(=O)Nc1ccccc1C(=O)OCc1ccc(C(=O)c2ccccc2)cc1	-2.6	-6.8	0.0	·	·	·
